Rows were chosen to be rich in hits. Some 2.4% of all compounds tested hit in one or more screens of this group.
Pol iota inh – DNA polymerase iota (human) inhibition; Q9UNA4; Pol iota fluorescent replication assay, 10 min; Potency, µM (top dose mostly 115 µM), without a hit: at the top dose activity, negative = inhibition, usual class: inhibitors; 1% of 390,000 active; AID 588590
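Fluorescent replication assay read twice, at 0 min and 10 min after adding 50 nM (final) substrate. Enzyme (10 nM) and compounds were first incubated 15 min at room temperature; enzyme-free buffer wells were negative controls.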
Pol beta inh – inhibitors of human DNA polymerase beta. 1.3% of 340,000 active. P06746. Potency, µM (highest dose often 114 µM), inactives show at the top dose activity change, negative = inhibition, hits mostly inhibitors. Pol beta primer extension/strand displacement, fluorescence kinetic. AID 485314; also: % is scaled to controls: 0 for no effect and ±100 for the full control effect
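Human Pol beta at 10 nM; strand-displacement substrate 50 nM final. Compound exposure 15 min at room temperature before start, reaction 10 min at room temperature.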
WRN helicase inh – blocks human WRN helicase | Potency, µM (highest dose often 114 µM), for the others: at the highest dose activity change, negative = inhibition, actives largely listed as inhibitors | Q14191 | AID 651768 | WRN helicase unwinding, fluorescent forked duplex, kinetic | 0.46% of 360,000 active; also: % is scaled to controls: 0 for no effect and ±100 for the full control effect; nearly all actives have a fitted effect of over 55% in size
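Primary qHTS, 1536-well format. 20 nM WRN + compound, 15 min RT; start with 100 nM forked fluorophore/quencher duplex, 2 mM ATP (final); kinetic read ex 525/em 598 nm.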
FEN1 inhibitor – inhibitors of human flap endonuclease 1. Recombinant FEN1 flap cleavage, fluorescence, 15 min. Potency, µM (doses to about 114 µM), without a hit: top-dose activity change, negative = inhibition, actives largely listed as inhibitors. 0.35% of 390,000 active. AID 588795; also: % is scaled to controls: 0 for no effect and ±100 for the full control effect; nearly all actives have a fitted effect of over 65% in size
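Potency values derive from four-parameter Hill fits of normalized qHTS data. The reaction used 10 nM FEN1 preincubated 15 min at room temperature with compound, then 50 nM DNA substrate, read at 0 and 15 min.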
POLH inh – inhibitors of human DNA polymerase eta; AID 588591; Potency, µM (top dose mostly 114 µM), inactives show top-dose activity change, negative = inhibition, most hits filed as inhibitors; recombinant Pol eta, fluorescent DNA replication assay; 1.2% of 390,000 active; Q9Y253; also: % is scaled to controls: 0 for no effect and ±100 for the full control effect
Target sequence (Q9Y253 whole entry, looked up): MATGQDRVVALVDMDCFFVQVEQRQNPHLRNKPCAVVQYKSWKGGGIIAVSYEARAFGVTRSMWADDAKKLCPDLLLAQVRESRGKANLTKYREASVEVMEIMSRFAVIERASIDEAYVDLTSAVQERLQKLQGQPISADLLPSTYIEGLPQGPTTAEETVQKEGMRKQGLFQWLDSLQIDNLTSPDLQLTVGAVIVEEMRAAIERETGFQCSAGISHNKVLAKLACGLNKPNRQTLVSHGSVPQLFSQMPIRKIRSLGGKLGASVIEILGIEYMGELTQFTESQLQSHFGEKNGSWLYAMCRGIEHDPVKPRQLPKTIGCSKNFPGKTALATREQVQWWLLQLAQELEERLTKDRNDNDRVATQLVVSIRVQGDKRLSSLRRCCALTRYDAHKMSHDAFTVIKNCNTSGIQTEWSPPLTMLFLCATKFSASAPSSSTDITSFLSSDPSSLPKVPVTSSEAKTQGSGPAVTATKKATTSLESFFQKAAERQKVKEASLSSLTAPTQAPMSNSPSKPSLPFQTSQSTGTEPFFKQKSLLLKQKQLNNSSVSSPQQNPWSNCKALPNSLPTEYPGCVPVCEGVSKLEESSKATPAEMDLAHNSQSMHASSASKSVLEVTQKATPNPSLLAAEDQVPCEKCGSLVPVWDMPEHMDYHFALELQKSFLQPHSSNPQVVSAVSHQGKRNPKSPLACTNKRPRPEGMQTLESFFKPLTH
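Pol eta at 10 nM preincubated with compounds 15 min at room temperature; reaction started with fluorescent substrate (50 nM final) and read kinetically at 0 and 10 min.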
Pol kappa inh – DNA polymerase kappa (human) inhibition; purified Pol kappa, fluorescent DNA synthesis assay, 10 min; 0.53% of 400,000 active; AID 588579; Q9UBT6; Potency, µM (titrated, usually from 107 µM), for inactives: at the top dose activity, negative = inhibition, hits mostly inhibitors; also: % is scaled to controls: 0 for no effect and ±100 for the full control effect
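Fluorescent qHTS in 1536-well format: enzyme (10 nM) and compound sat 15 min at room temperature before 50 nM substrate (final) was added. Signal taken at 0 and 10 min; no-enzyme buffer wells were negative controls.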
* = called active by the depositor; ? = inconclusive; / = no result given; [ ] = remark or other dose. Calls follow the shape of the dose curve; as a rule, active = well fitted curve in the direction sought with a large enough effect; inconclusive = small, poorly fitted or top-dose-only effect, or another doubt; inactive = no such curve, though single readings can be large; an effect the other way counts as inactive or inconclusive. Potency is read from the fitted curve at half-maximal effect.

SMILES | Pol iota inh | Pol beta inh | WRN helicase inh | FEN1 inhibitor | POLH inh | Pol kappa inh
COCCNC(=S)Nc1ccc2nsnc2c1 | 20µM* | 43.0% | -20.5% | 3.0% | -5.7% | -12.7%
COc1cc2cc(Oc3ccc4ccc(=O)oc4c3)c(=O)oc2cc1OC(=O)C=C(C)C | / | 14.1µM* | / | / | / | /
Cc1nc2ccccc2c(=O)n1/N=C/c1c(O)ccc2oc3c(c12)CCCC3 | 89.1µM* | 3.8% | -8.4%[57.1 µM] | -3.5% | -8.1% | 0.9%
CN(Cc1ccccc1)S(=O)(=O)c1ccc2[nH]c(=O)ccc2c1 | ? | 31.6µM* | -4.6% | -8.0% | -8.5% | -17.4%
COc1cccc([C@@H]2Nc3ccc(C(=O)O)cc3[C@@H]3C=CC[C@@H]32)c1OC | 18.4% | 1.6% | / | -14.6% | 8.3% | 8.5%[60.1 µM]
COCCNc1ncnc2ccc(-c3cccc(OC)c3)cc12 | / | / | / | / | / | 11.3%[60.1 µM]
CC1=CCC2C(=O)N(c3nc4ccccc4n3C)C(=O)C2C1 (configuration not stated) | ? | 25.1µM* | -14.0% | 2.0% | ? | -23.9%
C=C(NC(=O)C(=C)NC(=O)c1csc(C2=NC3c4csc(n4)C4NC(=O)c5csc(n5)C(C(C)(O)C(C)O)NC(=O)C5CSC(=N5)/C(=C/C)NC(=O)C(C(C)O)NC(=O)c5csc(n5)C3(CC2)NC(=O)C(C)NC(=O)C(=C)NC(=O)C(=C)NC(=O)C(C(C)C)NC2C=Cc3c(C(C)O)cc(nc3C2O)C(=O)OC4C)n1)C(N)=O (configuration not stated) | 22.4µM* | / | ? | 2.2% | ? | -18.9%
NCCCCC(NC(CCc1ccccc1)C(=O)O)C(=O)N1CCCC1C(=O)O (configuration not stated) | / | / | / | / | / | -1.0%[60.1 µM]
COc1ccc(OCCCCc2c(C)n[nH]c2C)cc1 | 79.4µM* | / | -5.5% | -19.1% | 9.5% | 3.1%
O=C1N=C(N2CCN(c3ccccc3)CC2)S/C1=C/c1ccco1 | 44.7µM* | ? | -8.6%[11.6 µM] | -26.5% | -16.0% | ?
O=C(CCCN1C(=O)/C(=C/c2cccs2)SC1=S)Nc1cc([N+](=O)[O-])ccc1O | 29.5% | 1.5% | -9.0% | -11.2% | -16.6% | -16.2%
C#CCNC(=O)C1=C[C@H](c2ccc(C#C)cc2)C[C@H](OCc2ccc(CO)cc2)O1 | ? | / | -12.0% | 0.0% | 44.7µM* | ?
COc1ccccc1C(=O)Nc1cc2c(cc1N1CCCCC1)n(C)c(=O)n2C | -14.2% | 12.2% | / | -19.6% | -4.7% | 3.1%
Cc1cc(=O)n(CC(=O)NC(C)c2ccccc2)c2c1c(C)nn2-c1cccc(F)c1 (configuration not stated) | ? | 22.4µM* | / | 10.9% | -5.0% | -41.4%
O=c1cc(CSc2n[nH]c(-c3ccncc3)n2)nc2sccn12 | 50.1µM* | 10µM* | -0.3%[11.6 µM] | 3.1% | ? | ?
COc1ccc2nc(C)cc(Nc3ccc(C)cc3)c2c1 | -11.1% | 1.2% | -7.9% | -4.4% | -10.5% | -8.7%
O=c1cc(C(O)C[N+](=O)[O-])occ1OCc1ccccc1 (configuration not stated) | 25.1µM* | / | -5.6%[11.6 µM] | -8.0% | -20.0% | ?
Cc1ccc(C)c(NS(=O)(=O)c2ccc3[nH]c(=O)oc3c2)c1 | ? | 31.6µM* | -19.7% | -6.3% | 31.6µM* | ?
O=C(Nc1ccc(OC(F)F)cc1)c1nc(SCc2ccccc2F)ncc1Cl | -14.7% | / | / | -1.4% | / | -5.9%
COc1cc(NC(=O)CSc2ccc(-c3ccco3)nn2)cc(OC)c1 | 50.1µM* | ? | -9.2% | 12.1% | -17.4% | -32.6%
CC(=O)Nc1ccccc1C | ? | / | 3.4% | 14.9% | -14.9% | -18.0%
O=C(O[C@@H]1Cc2c(O)cc(O)cc2OC1c1ccc(O)c(O)c1)c1cc(O)c(O)c(O)c1 (some centres not stated) | / | / | / | / | / | 0.178µM*
O=C(COc1ccccc1C(=O)Nc1ccccc1F)Nc1ccc(Br)cc1 | 16.1% | / | / | 3.2% | / | 3.3%
O=C1C(=O)c2ncccc2-c2cccnc21 | / | / | / | / | / | 8.91µM*
SMILES | Pol iota inh | Pol beta inh | WRN helicase inh | FEN1 inhibitor | POLH inh | Pol kappa inh
O=C(Nc1ccccc1)N(Cc1c[nH]c2ccccc12)C1CCCCCC1 | -18.1% | -11.8% | / | -19.5% | -16.7% | -23.1%
CN1/C(=C\C(=O)COC(=O)Cn2nnc(-c3ccccc3)n2)C(C)(C)c2ccccc21 | ? | ? | 50.1µM* | ? | ? | -22.8%
N#Cc1ccc(CSc2nnc(NC(=O)C3CC(=O)N(c4ccc5c(c4)OCCO5)C3)s2)cc1 (configuration not stated) | 31.1% | 8.91µM* | -8.8% | 15.1% | -13.2% | 0.7%
C/C(=N/NC(=O)C(O)(c1ccccc1)c1ccccc1)c1ccc([N+](=O)[O-])o1 | ? | 12.6µM* | -9.9% | -1.0% | 79.4µM* | -15.5%
COc1ccc(-c2csc(NC(=S)NC(=O)c3cccs3)n2)cc1Br | 98.7% | -0.4% | -35.9% | -6.4% | -8.0% | -6.1%
CO/N=C(/C(=O)N[C@@H]1C(=O)N2C(C(=O)O)=C(C[n+]3ccc(N)n3CCO)CS[C@H]12)c1csc(N)n1 | / | / | / | / | / | 4.2%[19.4 µM]
Cc1csc(C)[n+]1CCC1CCCCC1 | 15.6% | / | / | -12.7% | / | -8.0%
O=C1C=CC2=C3c4cc(O)c(O)cc4C[C@]3(O)COC2=C1 | / | / | / | / | / | 7.08µM*
Cc1cc(N/N=C/c2ccc(N(C)C)cc2)c2ccccc2n1 | 3.0% | -1.7% | -1.9% | -1.0% | ? | -7.6%
COc1ccc(NC(=S)Nc2ccc3nsnc3c2)cc1 | 3.55µM* | -0.1% | ? | ? | 7.08µM* | 0.4%
COc1ccc2c(c1)C/C(=C\c1ccc(N(C)C)cc1)C2=O | 3.7% | / | / | -13.2% | / | -2.5%
CCc1ccc(NC(=O)Cn2ccn(-c3ccc(OC)cc3)c(=O)c2=O)cc1 | 10.7% | 31.6µM* | / | 0.4% | -5.9% | -11.4%
Cc1[nH]c2ccccc2c1/C=N/NC(=O)c1cccc(Br)c1 | 41.7% | ? | -13.9% | -9.1% | ? | -8.3%
CC1Cc2cc(/C(O)=C3/C(=O)C(=O)N(CC4CCCO4)C3c3ccco3)ccc2O1 (configuration not stated) | ? | 22.4µM* | -13.1%[57.1 µM] | -8.3% | 14.1µM* | -25.1%
